Reference: PMC4552634, “A New Set of Chemical Starting Points with Plasmodium falciparum Transmission-Blocking Potential for Antimalarial Drug Discovery” (PLoS ONE, 2015)
Out of some 13,000 compounds screened, about 3,200 (25%) showed an effect of 50% or more. The list shows a part of the results.

Test system: P. falciparum stage V gametocytes
Parameters: BacTiter-Glo ATP luminescence viability of purified stage V gametocytes in 384-well plates, per cent inhibition versus DMSO
Conditions: 48 h, 5 µM; inhibitor

Structure (SMILES)	% Inhibition [%]
COc1cc2c(cc1NS(=O)(=O)c1ccc(OCc3ccc(Br)cc3)cc1)CCN(C1CCC1)CC2 [TCMDC-136020]	14.15
CC1CCC(NC(=O)c2nn(-c3ccc(Cl)cc3)c(=O)c3ccccc23)CC1 (centres unmarked) [TCMDC-124775]	-0.9327
CC(C)CCCC(C)(C)NC[C@@H](O)[C@H](Cc1ccccc1)NC(=O)c1cccc(OCC2CC2)c1 [TCMDC-136556]	100.1
CCn1cc(C=C2Oc3c(ccc(O)c3CN3CCCCC3)C2=O)c2ccccc21 [TCMDC-124888]	37.53
Nc1ncnc2occ(-c3ccc(NC(=O)Nc4cc(C(F)(F)F)ccc4F)cc3)c12 [TCMDC-141371]	14.45
CC[C@H]1CN2CC[C@H]1C[C@H]2[C@H](O)c1cc(-c2ccc(F)cc2)nc2ccc(OC)cc12 [TCMDC-141195]	81.45
Cc1cccc2[nH]c(-c3ccc(-c4ccc(CN5CCN(CCO)CC5)cc4)s3)nc12 [TCMDC-133027]	2.277
CC(=O)Nc1ccc2[nH]cc(C3CCN(CCC4CCN(C(=O)/C=C/c5ccc(Cl)c(Cl)c5)CC4)CC3)c2n1 [TCMDC-140113]	-31.57
COc1ccccc1CCNc1ncnc2c1[nH]c1ccc(F)cc12 [TCMDC-124556]	39.14
Cc1cc(Nc2ccc(Cl)c(Cl)c2)n2nc(C)nc2n1 [TCMDC-124417]	-6.756
CC(C)(C)c1ccc(Cc2cccc3nc(N)nc(N)c23)cc1 [TCMDC-137821]	-51.22
CC(=O)Oc1cc(OCc2ccccc2)c(OC(C)=O)c(OCc2ccccc2)c1 [TCMDC-123938]	-24.96
CC1(C)CNCc2cc(NC(=O)/C=C/c3ccc(Cl)cc3)ccc21 [TCMDC-141909]	92.59
O=C(Nc1ccc(Cn2ncc(N3CCCNCC3)c(Cl)c2=O)cc1)Nc1cc(F)cc(C(F)(F)F)c1 [TCMDC-133317]	-20.94
CCCCc1ccc(S(=O)(=O)Nc2ccc3c(c2)CCN(Cc2c[nH]c4cnccc24)CC3)cc1 [TCMDC-136797]	-5.765
COC(=O)CN(C(=O)/C=C/c1ccc(Cl)c(Cl)c1)C1CCC(CN2CCC(c3c[nH]c4ccccc34)CC2)CC1 (stereo not drawn) [TCMDC-140320]	0.7085
Cn1nccc1C(=O)NCCNCc1ccc(-c2cccc(-c3nc4ccccc4[nH]3)c2)cc1.O=C(O)C(F)(F)F [TCMDC-132562]	-0.1444
Oc1c(C(Nc2nc3ccccc3s2)c2ccccc2)ccc2cccnc12 (centres unmarked) [TCMDC-125565]	82.54
CC(C)(C)c1ccc(S(=O)(=O)Nc2ccccc2Cn2nc(N3CCNCC3)ccc2=O)cc1 [TCMDC-132579]	45.07
O=C(COc1ccc(Cl)c(Cl)c1)NCCCCCN1CCCN(C(=O)Nc2cc(Cl)cc(Cl)c2)CC1 [TCMDC-136293]	78.53
CNCCCn1c(N(C)C)nc2cc(-n3cnc4cc(-c5ccc(Cl)cc5)sc4c3=O)ccc21 [TCMDC-138914]	43.83
COc1cc2ccccc2cc1CNCCCCCCNCc1cc2ccccc2cc1OC [TCMDC-137955]	4.122
COc1ccc2nccc(N3CCC(SCCNS(=O)(=O)c4ccc5c(c4)OCCO5)C3)c2n1 (centres unmarked) [TCMDC-134549]	-1.611

Structure (SMILES)	% Inhibition [%]
O=C(NCc1ccccc1)Nc1ccc(-c2cccc(-c3nc4ccc(C(F)(F)F)cc4[nH]3)c2)cc1 [TCMDC-133160]	-18.34
Oc1ccc(CC2CCCN(c3nc(NCCCOc4ccccc4-c4ccccc4)nc(N4CCNCC4)n3)C2)cc1 (centres unmarked) [TCMDC-134279]	106
CCN(CCCN1CCCCC1)c1cc(C)nc(Nc2ccc(C)cc2C)n1 [TCMDC-132445]	14.07
O=C(Nc1cccc(CN2CCCN(Cc3ccc4c(c3)OCO4)CC2)c1)c1ccc2ccccc2c1 [TCMDC-141852]	-18.83
CC(C)CNCc1ccc(-c2cccc(CNc3ccc4ncccc4c3)c2)cc1 [TCMDC-140719]	58.47
CCCCOC(=O)c1ccc(NC(=O)Nc2ccc(Cn3ncc(N4CCCNCC4)c(Cl)c3=O)cc2)cc1 [TCMDC-133323]	-2.086
Cc1ccc2[nH]cc(/C=C/C(=O)NC3CCC(CCN4CCc5ccc(C#N)cc5CC4)CC3)c2c1 (centres unmarked) [TCMDC-139682]	84.8
CC(C)CC(NC(=O)c1cccc(OCCN2CCOCC2)c1)C(=O)NC(/C=N/NC(=O)c1ccccc1)CCc1ccccc1 (centres unmarked) [TCMDC-135464]	15.6
COc1ccc(C=NNc2nc3ccccc3[nH]2)cc1O [TCMDC-124104]	-79.21
CCCS(=O)(=O)N1CCC(CO)(Cc2ccccc2C(F)(F)F)CC1 [TCMDC-124652]	66.01
CCCC1CCNC(C(O)c2ccnc3ccc(OC)cc23)C1 (centres unmarked) [TCMDC-138276]	11.37
COc1cc2c(c(Cl)c1OC)CCN(C(=O)C(F)(F)F)CC2c1ccccc1 (centres unmarked) [TCMDC-132071]	93.25
CCOc1cc2ncnc(Nc3cc(Cl)c(Cl)c(Cl)c3)c2cc1OCC [TCMDC-131926]	9.404
COc1cc2cc(-c3nc4ccccc4[nH]3)c(N)nc2cc1OC [TCMDC-125600]	19.66
O=C(Nc1ccc(OC2CCN(Cc3ccc(F)cc3)CC2)c(Cl)c1)c1ccoc1 [TCMDC-133744]	29.48
N#Cc1cccc(CN2CCCN(c3ccc(NC(=O)c4cccs4)cc3)CC2)c1 [TCMDC-134987]	-14.58
CCOc1ccc(C(C)NC(=O)c2ccc(OC)c(Br)c2)cc1OCC (centres unmarked) [TCMDC-124876]	88.58
Cc1cccc2[nH]c(-c3cccc(-c4cccc(NC(=O)c5ccc(=O)[nH]n5)c4)c3)nc12 [TCMDC-137033]	-59.71
COc1ccc(-c2ccc(NC(=O)c3cccc(F)c3)cc2)cc1CNC(C)C [TCMDC-132529]	-9.819
COc1cc(OC)cc(C(=O)N2CCOC(CCN3CCC(c4ccccc4)CC3)(c3ccc(Cl)c(Cl)c3)C2)c1 (stereo not drawn) [TCMDC-135348]	-85.08
CCC(C)(C)C1CCc2[nH]c3ccccc3c(=O)c2C1 (stereo not drawn) [TCMDC-125226]	30.2
CCc1cc(Cc2cnc(N)nc2N)cc(CC)c1OC [TCMDC-137697]	-15.83
Oc1ccc(CCCNc2nc(NCc3cccc4ccccc34)nc(N3CCCNCC3)n2)cc1 [TCMDC-133445]	-39.91

Structure (SMILES)	% Inhibition [%]
COc1ccc2nc3cc(Cl)ccc3c(Nc3ccc(O)c(CN4CC5CCC(CC5)C4)c3)c2c1.Cl [TCMDC-142013]	-78.53
COc1cc(NC(=O)Nc2cc(C)nc3ccccc23)cc(OC)c1 [TCMDC-139821]	78.53
CN(C)c1ccc(-c2ccc(C(=O)NC3CCN(Cc4ccc(C(C)(C)C)cc4)CC3)s2)cc1 [TCMDC-134354]	-40.81
NC(N)=Nc1nc(-c2cccc(NC(=O)NCCc3c[nH]c4ccc(OCc5ccccc5)cc34)c2)cs1 [TCMDC-139557]	-16.48
CCCCc1nc2nc(N)nc(N)c2cc1CCC [TCMDC-137499]	32.62
O=C(Nc1ccc(Br)cc1)N1CCC(n2c(-c3ccccc3)nc3cccnc32)CC1 [TCMDC-124743]	60.37
CCNc1cc(C(=O)N[C@@H](Cc2ccccc2)[C@H](O)CNC2CCC(C)(C)CC2)cc(N2CCCCS2(=O)=O)c1 [TCMDC-135108]	43.04
CCCCN(C)CC#Cc1ccc2[nH]c(C)c(Cl)c(=O)c2c1 [TCMDC-136185]	85.15
CCOc1cc(Br)c(C(C)NC(=O)c2ccccc2)cc1OCC (centres unmarked) [TCMDC-123743]	65.54
CC(=O)N(Cc1ccccc1-c1cccc(CNCc2ccc3c(c2)OCO3)c1)C1CCN(Cc2ccccc2)CC1 [TCMDC-140526]	86.49
COc1cccc(-c2cnc(N)c(-c3nc4ccc(C(F)(F)F)cc4[nH]3)c2)c1 [TCMDC-138790]	13.24
O=C(NCc1cccc(Cl)c1)c1ccc(CNC2CCN(Cc3ccccc3)CC2)cc1 [TCMDC-140785]	24.82
Cc1nc2ccc(NC(=O)Nc3ccnc4ccc(C(F)(F)F)cc34)cc2o1 [TCMDC-139534]	-18.3
Cc1cnc(N2CCN(CC3CCN(C)CC3)CC2)nc1Oc1ccc(-n2ccnc2)cc1 [TCMDC-132782]	41.72
Cc1cc(O)c(CN2CCN(Cc3cccs3)CC2)cc1C(C)C [TCMDC-124883]	-57.78
COc1cc(CNC[C@@H](O)[C@H](Cc2ccccc2)NC(=O)c2cc(C3CCCC3)cc(N3CCCCS3(=O)=O)c2)cc(OC)c1 [TCMDC-134561]	14.07
N#Cc1ccc(N2CCN(C(=O)c3cccc(-c4noc(C(F)(F)F)n4)c3)CC2)nc1 [TCMDC-132424]	8.571
COc1cc(NC(=O)c2cccc([N+](=O)[O-])c2)cc(S(=O)(=O)c2ccc(Cl)cc2)c1 [TCMDC-124901]	21.63
CC[C@H]1CN2CC[C@@H]1C[C@H]2[C@H](O)c1cc(N2CCC(CO)CC2)nc2ccc(OC)cc12 [TCMDC-141418]	34.66
CC(CCCCC(=O)Nc1ccc(CC(C)NCCc2cccc(Cl)c2)cc1)NCCc1cccc(Cl)c1 (centres unmarked) [TCMDC-139799]	105.4
CC(=O)c1sc2ccccc2c1O [TCMDC-125829]	14.25
CCc1nnc2sc(-c3cccc(NC(=O)c4ccc(OC)c(Cl)c4)c3)nn12 [TCMDC-125049]	-8.625
